In PubChem BioAssay (EPA / NIEHS):
The source made the active and inactive calls. The calls were made as follows: active = hit-call score of the fitted dose curve at least 0.9, where 1 is the maximum; inactive = score below 0.9.

Key:
[1] = ATG_CRE_CIS: Attagene CIS-FACTORIAL HepG2 Assay for human cAMP Responsive Element (CRE) binding protein 3 (AID 2282926); settings: HepG2 CRE cis-reporter, Attagene multiplexed mRNA; actives raise or lower the signal
Outline: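 HepG2 cells transiently transfected with a multiplexed reporter library (CRE-driven unit among them) were dosed for 24 h. Reporter mRNA was quantified by RT-PCR, fluorescent labelling, HpaI digestion and capillary electrophoresis, with bidirectional fitting against DMSO baseline.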

[2] = ATG_DR4_LXR_CIS: Attagene CIS-FACTORIAL HepG2 Assay for human Liver X Receptor (LXR), DR4 submotif (AID 2282929); settings: HepG2 Attagene DR4 cis-reporter, mRNA transcription; actives raise or lower the signal
Outline: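 Transiently transfected HepG2 liver cells; cis-regulated reporters; 24 h dosing. RT-PCR plus CE read-out of reporter mRNA. DMSO baseline, bidirectional curve fitting.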

[3] = ATG_AP_2_CIS: Attagene CIS-FACTORIAL HepG2 Assay for human Activator Protein 2 (AP-2) (AID 2282932); settings: HepG2 AP-2 cis-reporter, Attagene transcription factor profiling; actives raise or lower the signal
Outline: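 Step one: transient transfection of HepG2 with reporter transcription units. Step two: 24 h chemical exposure. Step three: RNA extraction, RT-PCR, labelled fragment analysis by capillary electrophoresis; DMSO serves as baseline.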

[4] = ATG_BRE_CIS: Attagene CIS-FACTORIAL HepG2 Assay for human Bone Morphogenetic Protein (BMP) Response Element (BRE) (AID 2282933); settings: HepG2 BMP response element reporter, Attagene transcription factor profiling; actives raise or lower the signal
Outline: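 Endogenous transcription factor activity read in transiently transfected HepG2 cells after 24 h chemical exposure. Bidirectional curve fitting against DMSO; readout is reporter transcript level by RT-PCR with capillary electrophoresis of labelled products.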

[5] = biological target: Transcription factor E2F1 (Homo sapiens) (UniProt Q01094); test: ATG_E2F_CIS: Attagene CIS-FACTORIAL HepG2 Assay for human E2F Transcription Factor 1 (AID 2282935); settings: HepG2 Attagene cis-reporter, E2F reporter RNA transcripts; actives raise or lower the signal
Outline: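 Total RNA from 24 h-treated, reporter-transfected HepG2 cells undergoes DNase I treatment, oligo(dT) reverse transcription, PCR and 6-FAM primer extension before capillary electrophoresis.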

[6] = ATG_E_Box_CIS: Attagene CIS-FACTORIAL HepG2 Assay for human Enhancer Box (E-box) (AID 2282936); settings: HepG2 E-box cis-reporter transcription, actives raise or lower the signal
Outline: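 DMSO served as negative control and baseline for bidirectional fitting. Human hepatoma HepG2 cells, transiently transfected with cis-reporter constructs, were dosed 24 h; reporter mRNA read by RT-PCR and capillary electrophoresis.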

[7] = ATG_M_19_CIS: Attagene CIS-FACTORIAL HepG2 Assay for M19 Transcription Factor (Internal Marker) (AID 2282939); settings: HepG2 Attagene CIS-FACTORIAL M19 internal marker reporter; actives raise or lower the signal
Outline: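 Internal marker readout, fitted in both directions against DMSO, from HepG2 cells carrying transfected cis-element reporter constructs; RT-PCR and capillary electrophoresis of reporter mRNA after 24 h exposure.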

[8] = ATG_Ets_CIS: Attagene CIS-FACTORIAL HepG2 Assay for human Erythroblast Transformation Specific (ETS) (AID 2282941); settings: HepG2 ETS cis-reporter transcription, actives raise or lower the signal
Outline: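 HepG2 cells transiently transfected with cis-promoter reporter transcription units were dosed for 24 h; reporter mRNA was measured by RT-PCR, 6-FAM primer extension, HpaI digestion and capillary electrophoresis, with bidirectional fitting against DMSO baseline.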

[9] = biological target: Hepatocyte nuclear factor 3-beta (Homo sapiens) (UniProt Q9Y261); test: ATG_FoxA2_CIS: Attagene CIS-FACTORIAL HepG2 Assay for human Forkhead box A2 (FOXA2) (AID 2282942); settings: HepG2 cis-reporter transcription factor activity, 24 h; actives raise or lower the signal
Outline: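 Multiplexed cis-element reporter assay in transiently transfected HepG2. Twenty-four hours post-dosing, RNA was reverse-transcribed, amplified, FAM-labelled, HpaI-digested and separated by CE. Activity gain or loss relative to DMSO.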

[10] = ATG_FoxO_CIS: Attagene CIS-FACTORIAL HepG2 Assay for human Forkhead box O (FoxO) (AID 2282943); settings: HepG2 Attagene cis-reporter, FoxO element, mRNA; actives raise or lower the signal
Outline: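 Human hepatoma HepG2 cells carry transiently introduced reporter transcription units controlled by cis promoter elements. Chemical treatment lasted 24 h, and mRNA signal was compared with DMSO.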

[11] = ATG_GATA_CIS: Attagene CIS-FACTORIAL HepG2 Assay for human GATA Binding Protein (AID 2282944); settings: HepG2 GATA cis-element reporter, Attagene multiplex mRNA; actives raise or lower the signal
Outline: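 Reporter transcripts from a GATA cis-regulated unit, among multiplexed reporters in transfected HepG2 cells, were measured by RT-PCR with capillary electrophoresis after 24 h dosing. Induction or loss scored relative to DMSO.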

[12] = ATG_M_32_CIS: Attagene CIS-FACTORIAL HepG2 Assay for M32 Transcription Factor (Internal Marker) (AID 2282949); settings: HepG2 Attagene cis-factorial M32 reporter, mRNA; actives raise or lower the signal;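 also: background control marker of the multiplexed CIS panel rather than a real target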
Outline: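 Internal background marker read-out: RT-PCR/capillary electrophoresis fluorescence of reporter transcripts from transiently transfected HepG2 cells after 24 h chemical exposure. Activity fitted bidirectionally relative to DMSO negative control.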

[13] = ATG_PXRE_CIS: Attagene CIS-FACTORIAL HepG2 Assay for human Pregnane X Receptor Element (PXRE) (AID 2282957); settings: HepG2 Attagene CIS-FACTORIAL PXRE reporter, mRNA; actives raise or lower the signal
Outline: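 HepG2 cells transiently transfected with cis-regulated multiple reporter transcription units; endogenous factor activity measured as reporter mRNA 24 h after dosing. RT-PCR, fluorescent primer extension, HpaI digestion, capillary electrophoresis; bidirectional fit versus DMSO baseline.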

[14] = ATG_Sox_CIS: Attagene CIS-FACTORIAL HepG2 Assay for human SRY-box transcription factor (SOX) (AID 2282960); settings: HepG2 Attagene cis-factorial SOX reporter, mRNA; actives raise or lower the signal
Outline: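 Fluorescence-labelled cDNA fragments from reporter transcripts, sized by CE, give the signal. Cells: HepG2, transiently transfected with cis-regulated reporter units. Exposure 24 h; DMSO negative control; bidirectional curve fitting.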

[15] = biological target: Transcription factor Sp1 (Homo sapiens) (UniProt P08047); test: ATG_Sp1_CIS: Attagene CIS-FACTORIAL HepG2 Assay for human Specificity Protein 1 (Sp1) (AID 2282961); settings: HepG2 Sp1 cis-reporter transcription, actives raise or lower the signal
Outline: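 Chemicals are dosed onto HepG2 cells transfected with multiple cis-promoter reporter constructs, and after 24 h reporter RNA is reverse-transcribed, PCR-amplified and resolved by capillary electrophoresis for fluorescence quantitation; activity is scored up or down against DMSO.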

[16] = ATG_SREBP_CIS: Attagene CIS-FACTORIAL HepG2 Assay for human Sterol Regulatory Element Binding (SREBP) (AID 2282962); settings: HepG2 Attagene cis-factorial SREBP reporter, mRNA; actives raise or lower the signal
Outline: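 HepG2 cells transiently transfected with multiplexed cis-element reporter units report endogenous transcription factor activity. After 24 h of chemical exposure, reporter mRNA was quantified by RT-PCR, 6-FAM labelling, HpaI digestion and capillary electrophoresis; bidirectional fits used DMSO as baseline.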

[17] = biological target: Signal transducer and activator of transcription 3 (Homo sapiens) (UniProt P40763); test: ATG_STAT3_CIS: Attagene CIS-FACTORIAL HepG2 Assay for human Signal Transducer and Activator of Transcription 3 (STAT3) (AID 2282963); settings: HepG2, Attagene cis-factorial STAT3 reporter transcription; actives raise or lower the signal
Outline: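 After a 24 h compound incubation, total RNA from MRTU-transfected HepG2 cells was converted to cDNA and reporter sequences PCR-amplified, labelled and profiled by capillary electrophoresis. Gain and loss of signal were referenced to DMSO.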

[18] = ATG_TA_CIS: Attagene CIS-FACTORIAL HepG2 Assay for human TA Basal Promoter (AID 2282964); settings: HepG2 Attagene CIS-factorial TA basal promoter reporter; actives raise or lower the signal
Outline: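 Background-control readout: TA basal promoter reporter mRNA, fitted in both directions relative to DMSO. Measured by RT-PCR and capillary electrophoresis 24 hours after treating HepG2 human liver cells transiently carrying multiplexed cis-regulated reporter constructs.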

[19] = ATG_TCF_b_cat_CIS: Attagene CIS-FACTORIAL HepG2 Assay for human T-Cell-Factor with beta-catenin (TCF/b-cat) (AID 2282965); settings: HepG2 TCF/beta-catenin cis-reporter transcription, actives raise or lower the signal
Outline: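 Measured: reporter mRNA in HepG2 transiently transfected with cis-promoter reporter units, 24 h after chemical addition. Fitting was bidirectional, DMSO as negative control.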

[20] = ATG_TGFb_CIS: Attagene CIS-FACTORIAL HepG2 Assay for human Transforming Growth Factor (TGF) (AID 2282967); settings: HepG2 Attagene CIS TGFb reporter, mRNA transcription; actives raise or lower the signal
Outline: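 Endogenous TGFB1-linked transcription factor activity read as reporter mRNA via RT-PCR and capillary electrophoresis, 24 h after dosing transiently transfected HepG2 cells. Gain or loss of signal fitted relative to DMSO.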

Measured: AC50

Sequence of Transcription factor E2F1 (Homo sapiens) (Q01094 whole entry, looked up): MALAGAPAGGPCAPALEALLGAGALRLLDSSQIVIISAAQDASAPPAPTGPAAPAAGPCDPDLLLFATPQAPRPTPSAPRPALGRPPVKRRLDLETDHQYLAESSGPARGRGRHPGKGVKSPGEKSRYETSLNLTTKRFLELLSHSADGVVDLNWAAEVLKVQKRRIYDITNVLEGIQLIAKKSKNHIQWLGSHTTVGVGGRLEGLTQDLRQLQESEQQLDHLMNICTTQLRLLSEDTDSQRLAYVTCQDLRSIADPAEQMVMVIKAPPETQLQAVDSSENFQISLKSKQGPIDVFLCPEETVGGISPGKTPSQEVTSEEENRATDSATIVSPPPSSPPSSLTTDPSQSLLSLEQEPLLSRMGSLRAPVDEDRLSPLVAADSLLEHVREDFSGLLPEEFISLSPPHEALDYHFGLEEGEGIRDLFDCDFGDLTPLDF
Sequence of Signal transducer and activator of transcription 3 (Homo sapiens) (P40763 whole entry, looked up): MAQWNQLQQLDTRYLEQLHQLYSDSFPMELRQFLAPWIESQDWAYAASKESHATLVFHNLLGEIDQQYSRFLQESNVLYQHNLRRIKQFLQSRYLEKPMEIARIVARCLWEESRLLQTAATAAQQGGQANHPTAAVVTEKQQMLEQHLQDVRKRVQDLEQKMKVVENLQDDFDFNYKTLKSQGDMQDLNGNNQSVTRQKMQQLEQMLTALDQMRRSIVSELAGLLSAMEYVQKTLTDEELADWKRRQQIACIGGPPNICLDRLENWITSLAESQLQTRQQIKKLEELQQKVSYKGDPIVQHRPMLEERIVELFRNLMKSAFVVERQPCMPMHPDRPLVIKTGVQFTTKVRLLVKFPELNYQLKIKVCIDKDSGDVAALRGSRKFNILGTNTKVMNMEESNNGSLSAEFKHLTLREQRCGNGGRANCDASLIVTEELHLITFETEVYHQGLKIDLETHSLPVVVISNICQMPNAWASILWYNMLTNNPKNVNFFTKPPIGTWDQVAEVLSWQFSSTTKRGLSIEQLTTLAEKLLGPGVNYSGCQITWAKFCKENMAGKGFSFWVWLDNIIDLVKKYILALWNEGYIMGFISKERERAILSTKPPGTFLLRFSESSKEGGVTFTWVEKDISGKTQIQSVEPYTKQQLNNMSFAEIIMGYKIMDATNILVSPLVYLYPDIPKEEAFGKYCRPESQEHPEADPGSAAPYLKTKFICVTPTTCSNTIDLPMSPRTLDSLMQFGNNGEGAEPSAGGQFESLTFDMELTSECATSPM
Sequence of Hepatocyte nuclear factor 3-beta (Homo sapiens) (Q9Y261 whole entry, looked up): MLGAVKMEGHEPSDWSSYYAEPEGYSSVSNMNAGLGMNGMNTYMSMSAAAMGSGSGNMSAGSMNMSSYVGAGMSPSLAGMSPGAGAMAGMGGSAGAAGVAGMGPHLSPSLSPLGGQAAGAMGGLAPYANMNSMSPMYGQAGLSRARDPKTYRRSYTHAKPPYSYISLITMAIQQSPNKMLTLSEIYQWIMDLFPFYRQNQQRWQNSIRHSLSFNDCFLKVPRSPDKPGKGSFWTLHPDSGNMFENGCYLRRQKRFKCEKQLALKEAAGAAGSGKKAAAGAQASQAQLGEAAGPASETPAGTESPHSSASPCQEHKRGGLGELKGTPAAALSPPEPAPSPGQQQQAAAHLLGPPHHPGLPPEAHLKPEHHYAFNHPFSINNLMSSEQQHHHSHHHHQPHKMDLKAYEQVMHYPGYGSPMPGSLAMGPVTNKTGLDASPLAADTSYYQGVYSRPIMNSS
Sequence of Transcription factor Sp1 (Homo sapiens) (P08047 whole entry, looked up): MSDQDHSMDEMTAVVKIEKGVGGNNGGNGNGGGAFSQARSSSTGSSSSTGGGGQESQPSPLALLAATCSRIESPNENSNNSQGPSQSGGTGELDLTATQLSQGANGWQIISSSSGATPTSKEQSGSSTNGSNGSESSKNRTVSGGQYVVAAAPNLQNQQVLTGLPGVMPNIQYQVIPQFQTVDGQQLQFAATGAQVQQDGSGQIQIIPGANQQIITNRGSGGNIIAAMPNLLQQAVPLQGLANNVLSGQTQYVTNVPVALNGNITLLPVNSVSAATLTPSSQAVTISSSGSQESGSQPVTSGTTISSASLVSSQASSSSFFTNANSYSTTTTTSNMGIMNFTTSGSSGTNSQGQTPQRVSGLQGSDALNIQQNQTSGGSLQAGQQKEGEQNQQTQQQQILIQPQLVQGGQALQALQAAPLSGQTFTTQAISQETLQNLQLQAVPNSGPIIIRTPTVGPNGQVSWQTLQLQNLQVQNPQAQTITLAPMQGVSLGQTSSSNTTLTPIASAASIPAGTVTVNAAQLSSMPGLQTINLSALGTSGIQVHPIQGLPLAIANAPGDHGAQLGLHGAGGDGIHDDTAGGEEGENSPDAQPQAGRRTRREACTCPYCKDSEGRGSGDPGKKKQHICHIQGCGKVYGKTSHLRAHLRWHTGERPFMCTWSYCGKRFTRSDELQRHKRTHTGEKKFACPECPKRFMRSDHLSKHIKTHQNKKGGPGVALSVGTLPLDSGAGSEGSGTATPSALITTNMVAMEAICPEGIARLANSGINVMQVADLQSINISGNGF

C#CC1(O)CCCCC1
inactive: all assays above

Nc1ccc([N+](=O)[O-])cc1N
inactive: all assays above

O=S(=O)(O)O
inactive: all assays above

CC(C)(C)C(O)C(Oc1ccc(-c2ccccc2)cc1)n1cncn1 (stereo not given)
active: [2] 57.3 µM | [13] 1.29 µM | [16] 12.7 µM | [18] 33.4 µM | [19] 51.8 µM | [20] 0.672 µM
inactive: all other assays above
